EPAC1 agonist: validation of human EPAC1 agonists. Potency, µM, usual class: activators. O95398. EPAC1 Rap1b BODIPY-GDP exchange, fluorescence. 16,000 compounds, 1% hits. AID 1645883; further: nearly all actives have a fitted effect of over 70% in size
EPAC2 antag: human EPAC2 antagonism, validation; Potency, µM (doses to about 112 µM), hits mostly inhibitors; AID 1645886; EPAC2 Rap1B BODIPY-GDP exchange, fluorescence; Q8WZA2; 16,000 compounds, 1.7% hits; further: nearly all actives have a fitted effect of over 40% in size
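Fluorescent exchange read-out: 100 nM EPAC2 with 250 nM RAP1B–BODIPY-GDP and 50 uM GDP; BODIPY-GDP release lowers fluorescence. Read at 480/540 nm every 5 min for 30 min at room temperature; normalized to 6.5 mM cAMP.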
Each line names hits and unclear results; the compound was inactive in the other large screens; ! = not confirmed by another sample. Sampled rows, rich in hits. Any-hit rate of the full collection: about 2.9%. The call rests on the fitted dose curve; in most records, active means well fitted curve in the direction sought with a large enough effect; inconclusive means small, poorly fitted or top-dose-only effect, or another doubt; inactive means no such curve, though single readings can be large; an effect the other way counts as inactive or inconclusive.

Cc1oc(-c2ccccc2NC(=O)C2CCC2)nc1CNC(=O)c1ccc(C#CC(C)(C)O)cc1	EPAC2 antag inconclusive
COC(=O)C1=C(C)NC(C)=C(C(=O)OC)C1c1ccccc1[N+](=O)[O-]	EPAC2 antag inconclusive
Cc1cnc(-n2ncc(C(=O)NCCN3CCOCC3)c2C(C)C)nc1-c1ccc(F)cc1	none
COc1cccc(Nc2ncc3nc(-c4cccs4)c(=O)n(CCC#N)c3n2)c1	EPAC1 agonist inconclusive
O=C(c1ccc(F)c(F)c1)N1CCOc2ccc(CN3CCN(CCO)CC3)cc2C1	none
O=C(c1cncs1)N(Cc1cc2cc3c(cc2nc1N1CCOCC1)CCC3)CC1CCCO1 (configuration not stated)	none
O=C(NNCS(=O)(=O)O)c1ccncc1	EPAC1 agonist 56.2µM
Cc1cccc2cc(CN(CC3CCCO3)C(=O)C3CC3)c(N(C)C)nc12 (configuration not stated)	none
COC(=O)/C=C/C(C)=C/C=C/C(C)=C/C=C/C=C(C)/C=C/C=C(C)/C=C/C(=O)O	none
Cc1nc(C)c(C(=O)NCc2nc(-c3cccc(NC(=O)c4ccccn4)c3)oc2C)s1	none
c1ccc(-c2onc(-c3ccco3)c2-c2ccc3c(c2)OCO3)cc1	EPAC1 agonist 112µM
CC1(C)[C@@H](O[C@H]2O[C@H](C(=O)O)[C@@H](O)[C@H](O)[C@H]2O[C@@H]2O[C@H](C(=O)O)[C@@H](O)[C@H](O)[C@H]2O)CC[C@]2(C)[C@H]3C(=O)C=C4[C@@H]5C[C@@](C)(C(=O)O)CC[C@]5(C)CC[C@@]4(C)[C@]3(C)CC[C@@H]12	EPAC2 antag inconclusive
C[C@@H]1CN(Cc2ccc3c(c2)CN(Cc2cccc4cccnc24)CCO3)C[C@H](C)O1	none
Cn1c(C(c2cc3ccccc3n2C)c2cc3ccccc3n2C)cc2ccccc21	EPAC1 agonist inconclusive
N#CCCn1c(=O)c(-c2ccccc2)nc2cnc(Nc3ccccc3)nc21	none
O=C(NCC1CCC2(CCN(Cc3cccc(-c4ccco4)c3)CC2)O1)c1ccccc1 (configuration not stated)	none
O=c1c(-c2ccccc2)nc2cnc(N3CCOCC3)nc2n1-c1ccccc1	none
CCOC(=O)C[C@H]1c2ccc(C(F)(F)F)cc2S(=O)(=O)N1c1cccc(OC)c1	EPAC2 antag 44.7µM
COC(=O)C1=C(C)NC(COC(N)=O)=C(C(=O)OC(C)C)C1c1cccc(Cl)c1Cl (configuration not stated)	EPAC1 agonist inconclusive, EPAC2 antag 50µM
COc1cccc(Nc2ncc3nc(C)c(=O)n(C[C@H]4CCCO4)c3n2)c1	none
CC1(C)C(OC(=O)CCC(=O)O)CC[C@]2(C)C1CC[C@@]1(C)C2C(=O)C=C2[C@@H]3C[C@@](C)(C(=O)O)CC[C@]3(C)CCC21C (some centres not stated)	EPAC1 agonist inconclusive, EPAC2 antag 4µM
O=c1c(-c2cc(F)cc(F)c2)nc2cnc(N3CCNCC3)nc2n1Cc1cccs1	EPAC1 agonist inconclusive, EPAC2 antag 44.7µM
COc1ccc(-n2c(=O)c(-c3cccs3)nc3cnc(N4CCOCC4)nc32)cc1	EPAC1 agonist inconclusive
COc1cccc(Cn2c(=O)c(CCc3ccccc3)nc3cnc(N4CCN(C)CC4)nc32)c1	EPAC1 agonist 112µM
CN(C)CCCN1c2ccccc2Sc2ccc(Cl)cc21	none
N#CCCn1c(=O)c(-c2ccc(Cl)cc2)nc2cnc(Nc3ccccc3)nc21	EPAC1 agonist 112µM
Cc1cnc(SCc2ccccn2)nc1C1CCCN(Cc2ccsc2)C1 (configuration not stated)	none
O=c1c(-c2cc(F)cc(F)c2)nc2cnc(N3CCOCC3)nc2n1-c1ccccc1	EPAC1 agonist 112µM
CN(C)c1ncc2ncc(=O)n(Cc3cccs3)c2n1	EPAC2 antag 44.7µM
CC(=O)N1CCC[C@H]1C(=O)NCC1Cc2cc(C)cc(-c3ccc(Cl)cc3)c2O1 (some centres not stated)	none
Cc1ccc(CN2CCOc3ccc(CN4CCN(CCO)CC4)cc3C2)s1	EPAC2 antag inconclusive
COc1cccc(Nc2ncc3nc(-c4cn(C)c5ccccc45)c(=O)n(C[C@H]4CCCO4)c3n2)c1	EPAC1 agonist 112µM
COc1ccc2[nH]c(C(O)C(O)c3nc4c(OC)c(OC)ccc4[nH]3)nc2c1OC (configuration not stated)	none
COc1ccccc1-c1cc2c(c(OC)c1)OCCN(CCC(C)c1ccc(C)o1)C2 (configuration not stated)	none
COc1cccc(Cn2c(=O)c(-c3cn(C)c4ccccc34)nc3cnc(N4CCNCC4)nc32)c1	EPAC1 agonist inconclusive, EPAC2 antag 79µM
Brc1ccc2c(ccc[n+]2CCc2ccccc2)c1	none
CC1(C)C(O)CC[C@]2(C)C1CC[C@@]1(C)C2C(=O)C=C2[C@@H]3C[C@@](C)(C(=O)O)CC[C@@]3(C)CCC21C (some centres not stated)	EPAC2 antag 7.1µM
Nc1ncnc2c1nc(Br)n2C1CC(O)C(CO)O1 (configuration not stated)	none
COCCC1CCCCN1Cc1nc(N2CCCCC2)c2cc(OC)c(OC)cc2n1 (configuration not stated)	none
COc1cccc(CN(C)C(=O)c2cnn(-c3nccc(-c4ccc5c(c4)OCO5)n3)c2C)c1	none
COCCn1c(=O)c(-c2ccc(OC)cc2)nc2cnc(Nc3ccccc3)nc21	none
OC(c1ccc2c(c1)CN(Cc1cccn1-c1ncccn1)CCO2)C1CCCCC1 (configuration not stated)	none
CN(C)c1ccc(C(=C2C=CC(=[N+](C)C)C=C2)c2c(O)c(S(=O)(=O)[O-])cc3cc(S(=O)(=O)O)ccc23)cc1	EPAC2 antag 56µM
C[C@@H](O[C@H]1OCCN(Cc2n[nH]c(=O)[nH]2)[C@@H]1c1ccc(F)cc1)c1cc(C(F)(F)F)cc(C(F)(F)F)c1	EPAC2 antag 50µM
COCCn1c(=O)c(-c2cccs2)nc2cnc(Nc3ccccc3)nc21	EPAC1 agonist 100µM

Bioassay records deposited in PubChem BioAssay by National Center for Advancing Translational Sciences (NCATS).
